In the library only some 12% were active in any assay of this set; here they are far more common.
JMJD2A Tudor: qHTS Assay for Inhibitors of JMJD2A-Tudor Domain; Lysine-specific demethylase 4A (Homo sapiens), O75164; Potency, µM (titrated, usually from 114 µM), for the others: at the top dose activity change, negative = inhibition, usual class: inhibitors; AlphaScreen JMJD2A-Tudor / H3K4me3 peptide binding; 390,000 compounds, 4.4% hits; further: on the % scale 0 is the no-effect control and ±100 the full control effect; nearly all actives have a fitted effect of over 50% in size
G9a block: qHTS Assay for Inhibitors of Histone Lysine Methyltransferase G9a; Histone-lysine N-methyltransferase EHMT2 (Homo sapiens), Q96KQ7; G9a H3K9 monomethylation, AlphaScreen, 2 h; Potency, µM (series often up to 102 µM), for the others: at the top dose activity, negative = inhibition, usual class: inhibitors; 350,000 compounds, 8.8% hits; AID 504332, 2011; further: on the % scale 0 is the no-effect control and ±100 the full control effect; nearly all actives have a fitted effect of over 75% in size
Target sequence (Q96KQ7 913-1193 limits assumed): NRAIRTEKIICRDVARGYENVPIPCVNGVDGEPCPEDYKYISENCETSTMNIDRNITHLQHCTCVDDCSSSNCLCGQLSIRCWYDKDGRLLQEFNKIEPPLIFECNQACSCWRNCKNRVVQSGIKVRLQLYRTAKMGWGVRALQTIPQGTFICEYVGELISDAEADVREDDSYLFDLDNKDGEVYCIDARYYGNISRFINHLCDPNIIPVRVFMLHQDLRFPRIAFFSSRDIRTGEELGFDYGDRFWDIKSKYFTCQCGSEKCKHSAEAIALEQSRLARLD
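Compounds were preincubated with 20 nM G9a for 15 min, after which biotinylated H3K9 peptide (500 nM) and SAM (20 uM) started a 2 h room-temperature reaction. Monomethylated product was quantified by antibody-based AlphaScreen chemiluminescence.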
HP1b binding inh: HTS for Inhibitors of HP1-beta Chromodomain Interactions with Methylated Histone Tails; AID 540317, 2011; Potency, µM (top dose mostly 114 µM), without a hit: at the highest dose activity change, negative = inhibition, usual class: inhibitors; Chromobox protein homolog 1 (Homo sapiens), P83916; AlphaScreen HP1-beta / biotin-H3K9me3 peptide binding; 390,000 compounds, 0.56% hits; further: nearly all actives have a fitted effect of over 70% in size
Target sequence (P83916 whole entry, looked up): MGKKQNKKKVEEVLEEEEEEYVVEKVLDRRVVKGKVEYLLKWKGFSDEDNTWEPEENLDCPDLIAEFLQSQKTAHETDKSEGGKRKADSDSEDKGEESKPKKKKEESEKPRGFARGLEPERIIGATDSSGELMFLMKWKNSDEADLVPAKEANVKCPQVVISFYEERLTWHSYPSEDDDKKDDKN
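HP1-beta protein (50 nM final) preincubated 30 min at room temperature with biotinylated H3(1-18)K9me3 peptide (50 nM) in PBS pH 7.4, 0.01% Tween-20, then compound added for 30 min. AlphaScreen streptavidin donor/nickel chelate acceptor beads (10 ug/mL final), 30 min dark, luminescence read.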
PLK1 PBD block: qHTS for Inhibitors of PLK1-PDB (polo-like kinase 1 - polo-box domain): Primary Screen; Serine/threonine-protein kinase PLK1 (Homo sapiens), P53350; Plk1 PBD binding of FITC phosphopeptide, fluorescence polarization; Potency, µM, for the others: max response, negative = inhibition, usual class: inhibitors; 360,000 compounds, 2.8% hits; AID 720504, 2013; further: series mostly up to about 57 µM; on the % scale 0 is the no-effect control and ±100 the full control effect; nearly all actives have a fitted effect of over 65% in size
BAZ2B block: qHTS Assay for Inhibitors of BAZ2B; Bromodomain adjacent to zinc finger domain protein 2B (Homo sapiens), Q9UIF8; AlphaScreen BAZ2B-H3K14Ac peptide displacement; 360,000 compounds, 4.4% hits; Potency, µM (highest dose often 114 µM), for inactives: at the top dose activity change, negative = inhibition, actives largely listed as inhibitors; AID 504333, 2011; further: on the % scale 0 is the no-effect control and ±100 the full control effect; nearly all actives have a fitted effect of over 60% in size
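AlphaScreen displacement of biotin-H3(5-23)K14Ac peptide (50 nM final) from BAZ2B (50 nM final) in PBS pH 7.4, 0.01% Tween-20; complex preformed 30 min RT, then compounds (top 110 uM) 30 min RT, beads 20 min dark.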
Sfp PPTase inh: qHTS Assay for Inhibitors of Bacillus subtilis Sfp phosphopantetheinyl transferase (PPTase) | 4'-phosphopantetheinyl transferase ffp (Bacillus subtilis), Q9F4F7 | Biochemical Sfp PPTase activity, qHTS | Potency, µM, without a hit: largest response in the series, negative = inhibition, most hits filed as inhibitors | 310,000 compounds, 3.5% hits | AID 1490, 2009;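 further: the enzyme is Sfp with the accession as filed and its product quenches rhodamine fluorescence; 0% = enzyme reaction without inhibitor and -100% = no enzyme wells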
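Fluorescence-quenching assay: 15 nM Sfp-PPTase preincubated 15 min at room temperature with compound, then 5 uM rhodamine-CoA and 12.5 uM BHQ-2-labelled YbbR peptide added. Fluorescence (ex 525/em 598 nm) read at start and after 30 min; difference gives rate.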
The depositor's hits bear a star; u = inconclusive; x = not tested or not shown; [ ] = dose if it differs, or a comment. The call rests on the fitted dose curve; in most records, active means well fitted curve in the direction sought with a large enough effect; inconclusive means small, poorly fitted or top-dose-only effect, or another doubt; inactive means no such curve, though single readings can be large; an effect the other way counts as inactive or inconclusive. Potency means the concentration at half of the fitted maximal effect.

SMILES	JMJD2A Tudor	G9a block	HP1b binding inh	PLK1 PBD block	BAZ2B block	Sfp PPTase inh
NNC(=O)CN1CCN(c2ncc(C(F)(F)F)cc2Cl)CC1	3%	5%	36%	-5%	-9%	19%
COc1cccc(C2=NOC(C(=O)Nc3cc(C)nn3-c3ccccc3)C2)c1OC (stereo unspecified)	6%	45µM*	17%	-12%	10%	u
CCOc1ccccc1CNC(=O)C1CCCN(c2ncnc3onc(-c4ccc(F)cc4)c23)C1 (stereo unspecified)	-14%	1%[59 µM]	20%	x	9%[57.1 µM]	x
COc1ccc(C2=CC(c3c(C)nn(-c4ccccc4)c3Cl)n3nnnc3N2)cc1OC (stereo unspecified)	u	45µM*	4%	2%	-25%	-2%
COc1ccccc1OCC(=O)Nc1sc2c(c1C(N)=O)CCC2	u	x	11%	-18%	x	x
OC(C#CCN1CCCC1)(c1ccccc1)c1ccccc1	-14%	-11%[12.7 µM]	8%	-5%	-4%	7%
Cc1cc(C(=O)N2CCN(C/C=C/c3ccccc3)CC2)no1	-1%	50µM*	23%	-5%	-4%	-7%
COc1ccc(Oc2nc3c(c(=O)n(C)c(=O)n3C)n2Cc2ccc(Cl)cc2Cl)cc1	-30%	-27%[59 µM]	29%	x	-20%	x
CC(=O)CC[N+](C)(C)C	-1%	x	79µM*	-15%	x	x
N#Cc1ccc(CN2CCN(CC(=O)NCCc3ccc(Cl)cc3Cl)CC2)cc1	-20%	u	40%	0%	13%	-7%
COc1ccc(S(=O)(=O)N2CCN(Cc3nc4ccc(C)cc4o3)CC2)cc1	-11%	13%[59 µM]	15%	x	-16%	x
CCc1cccc2c(-c3ccccc3)nc(SCC(=O)Nc3ccccc3)nc12	-17%	-1%[59 µM]	26%	x	-2%	x
O=C(Nc1cccc2ccccc12)OCc1cncs1	-7%	x	42%	-2%	1%	-7%
CCOC(=O)c1nnc(-c2ccccc2)nc1Sc1ccccc1Cl	u	-6%	7%	-23%	-7%	79µM*
Cc1ccccc1NC(=O)CCNS(=O)(=O)c1ccc2c(c1)CCC(=O)N2	-4%	10%	35%	-2%	-1%	17%
CCCCCCCn1c2c(c(=N)c3c1CCC3)CCCC2	1%	45µM*	24%	-1%	u	-9%
O=C1NN(c2ccccc2)C(=O)/C1=C\c1ccccc1OCC(=O)N1CCOCC1	-2%	45µM*	26%	21µM*	-31%	u
O=C(NCc1ccc2[nH]c3c(c2c1)CCCC3)c1ccc(S(=O)(=O)N2CCOCC2)cc1	-35%	40µM*	-7%	-10%	u	2%
O=C(Cn1cc(SCc2ccc(F)cc2)c2ccccc21)N1CCCCCC1	0%	6%[59 µM]	64%	x	-1%	x
Cn1cccc1Cc1nnc(SCC(=O)N2CCOCC2)n1-c1ccc(F)cc1	-31%	u	12%	-12%	-27%	u
O=[N+]([O-])c1ccc(N2CCN(CCOCCO)CC2)c([N+](=O)[O-])c1	7.9µM*	x	u	-2%	32µM*	-22%
O=C1NC(=O)/C(=C\c2ccccc2OCc2ccc([N+](=O)[O-])cc2)N1	u	4%[59 µM]	-8%	24µM*	-8%	17%
Cc1ccccc1S(=O)(=O)Nc1nc2ccccc2nc1N1CCOCC1	1%	-42%[12.7 µM]	33%	-2%	56µM*	13%
COc1ccc(S(=O)(=O)Nc2nnc(C(C)(C)C)s2)cc1	-22%	1.8µM*	-24%	7.5µM*	x	18µM*
CN(C)c1ccc(C(=S)N2CCN(S(=O)(=O)c3ccccc3)CC2)cc1	5%	13µM*	20%	-5%	u	-6%
SMILES	JMJD2A Tudor	G9a block	HP1b binding inh	PLK1 PBD block	BAZ2B block	Sfp PPTase inh
CCNCc1nc2cc(Cl)ccc2c(=O)[nH]1	-6%	u	40%	-8%	-4%	u
COc1cc(OC)cc(-c2nc3nc(C)c(CCC(=O)Nc4cc(C)cc(C)c4)c(C)n3n2)c1	5%	3%[59 µM]	35%	x	-5%	x
CC1=C(SCc2ccccc2)C(=O)c2ccccc2C1=O	14µM*	x	u	4.7µM*	x	x
COCc1nnc(NC(=O)c2ccc(S(=O)(=O)N(CC(C)C)CC(C)C)cc2)o1	-16%	-27%	57%	-13%	u	24%
CCSc1n[nH]c2nc3c(c(=O)n12)C1(CCCC1)Cc1ccccc1-3	0%	21%[0.501 µM]	31%	21µM*	-6%	9%
Cc1ccc(CSc2cc(C)[nH]c(=O)n2)cc1	-28%	3%	5%[57 µM]	-16%	50µM*	2%
COc1ccccc1-c1nccc(NCc2cccs2)n1	x	-1%[0.501 µM]	x	x	x	79µM*
CCOC(=O)C[C@H]1c2cc(F)ccc2S(=O)(=O)N1Cc1ccc(OC)cc1	-1%	x	41%	-7%	x	x
CC(Sc1nnc(C(C)Oc2ccccc2F)o1)C(=O)NCc1ccc2c(c1)OCO2 (stereo unspecified)	-15%	-30%[2.33 µM]	32%	-2%	-6%	x
CCOc1cc(/C=C(\C#N)C(=O)Nc2ccc(C)cc2)ccc1OCc1cc(=O)n2nc(CC)sc2n1	-20%	-6%[59 µM]	15%	x	1%	x
COc1ccc2c(c1)nc(NCCO)n2C	-6%[57.1 µM]	-17%	32%	-4%	-4%	6%
O=C(Nc1cccc(S(=O)(=O)Nc2ccccc2F)c1)c1ccc2ccccc2n1	25µM*	2.8µM*	u	1.9µM*	u	8.9µM*
O=C(CNCc1ccccc1Cl)NCc1ccco1	-99%	-138%[59 µM]	22µM*	-2%	20µM*	u
Cn1nnc(NC(=S)NC(=O)c2cc(Cl)ccc2Cl)n1	-5%	3.5µM*	-3%	-26%	u	50µM*
CCOc1ccc(C(NC(=O)/C=C/c2ccco2)c2ccc(OC)c(OC)c2)cc1 (stereo unspecified)	-34%	28µM*	-16%	-9%	u	u
CCN(CC(=O)Nc1c(F)cccc1F)C(=O)CSc1nnc(-c2ccco2)n1CC	-1%	-9%[12.7 µM]	35%	-10%	-2%	7%

Screening data (PubChem BioAssay)
